Data taken from PubChem BioAssay.
Inconclusive results are not listed. Calls of active or inactive are those of the source.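 Rule for the calls, unless noted: active = aptamer binding inhibition above 30%, about 3 SD of noise from non-fluorescent compounds; inactive = inhibition at or below 30%.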

What was measured:
[1] = yeast TOR pathway RPL19A-GFP modulators, primary screen, cell-based, S. cerevisiae, multiplex flow cytometry (AID 1862; in the data active = percent of DMSO control GFP below about 86%;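 note: lower values mimic rapamycin by blocking the RPL19A rise seen in DMSO cells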); settings: S. cerevisiae RPL19A-GFP strain, flow cytometry fluorescence, 3 h; at 10 µM; stronger effect = lower value
[2] = modulators of MEP2-GFP levels in yeast, primary screen, S. cerevisiae, multiplex flow cytometry (AID 1867;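 active = GFP response, as percent of the DMSO control, above the screen-wide mean plus 3 SD, about 139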;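 note: median GFP channel fluorescence of barcode-gated MEP2-GFP cells measured by flow cytometry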); settings: S. cerevisiae MEP2-GFP strain, 3 h, at 10 µM, stronger effect = higher value, 100% means same as DMSO wells
[3] = modulators of CIT2-GFP expression in yeast, primary screen, S. cerevisiae, GFP fusion, multiplex flow cytometry (AID 1870;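 active = percent response above a set limit, the screen-wide mean plus 3 SD, cut at about 130% in these data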;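 note: barcoded CIT2-GFP strain pooled with four other GFP strains with rapamycin as positive control; median GFP fluorescence per well over plate mean of DMSO wells so 100% = DMSO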); settings: 3 h, at 10 µM, stronger effect = higher value
[4] = modulators of LAP4-GFP expression in yeast, primary screen, S. cerevisiae, multiplex flow cytometry (AID 1873;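 active = GFP signal, as percent of the solvent control, above the screen mean plus 3 SD, about 149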); settings: 3 h, at 10 µM, stronger effect = higher value
[5] = modulators of AGP1-GFP expression in yeast TOR pathway, primary screen, cell-based, multiplex flow cytometry, S. cerevisiae (AID 1887;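 active = GFP signal above the screen-wide mean plus 3 SD, that is over about 124.5% of the solvent control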;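 note: AGP1-GFP fusion strain of S. cerevisiae within a five-strain barcoded multiplex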); settings: 3 h, at 10 µM, stronger effect = higher value
[6] = inhibitors of CD8+ T cell-vesicle binding, pilot screen, LFA-1/ICAM-1 modulator project, MLPCN validation set, flow cytometry (AID 2523;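 active = response below a set limit, under 55% cells CD8-positive and vesicle-bound, and CD8 cells' 90th-percentile brightness under 279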;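 for vesicle binding response: mean PE anti-B7-1 fluorescence of CD8+ cells relative to row control; 100% = QL9-loaded vesicles with DMSO vehicle in the same plate row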); settings: 2C mouse CD8+ T cells, at 7 µM, stronger effect = lower value; double positive events: measured here: CD8+/vesicle+ event percentage
[7] = target: Integrin beta-1 (Homo sapiens) + Integrin alpha-4 (Homo sapiens) (UniProt P13612+P05556); assay: inhibition of HUTS-21 binding to VLA-4, pilot screen, VLA-4 allosteric modulator project, U937 cells, HUTS-21 mAb, flow cytometry, validation set (AID 2674;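 active = inhibition above 50%, about 3 SD of the validation set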;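 note: antibody binding induced by the VLA-4 ligand LDV present at three times its Kd; 0% = LDV ligand with antibody and no compound and 100% = antibody without LDV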); settings: HUTS-21 LIBS mAb binding, at 6.7 µM, stronger effect = higher value, binding induced by LDV ligand
Chain of Integrin beta-1 (Homo sapiens) + Integrin alpha-4 (Homo sapiens) (P05556 whole entry, looked up): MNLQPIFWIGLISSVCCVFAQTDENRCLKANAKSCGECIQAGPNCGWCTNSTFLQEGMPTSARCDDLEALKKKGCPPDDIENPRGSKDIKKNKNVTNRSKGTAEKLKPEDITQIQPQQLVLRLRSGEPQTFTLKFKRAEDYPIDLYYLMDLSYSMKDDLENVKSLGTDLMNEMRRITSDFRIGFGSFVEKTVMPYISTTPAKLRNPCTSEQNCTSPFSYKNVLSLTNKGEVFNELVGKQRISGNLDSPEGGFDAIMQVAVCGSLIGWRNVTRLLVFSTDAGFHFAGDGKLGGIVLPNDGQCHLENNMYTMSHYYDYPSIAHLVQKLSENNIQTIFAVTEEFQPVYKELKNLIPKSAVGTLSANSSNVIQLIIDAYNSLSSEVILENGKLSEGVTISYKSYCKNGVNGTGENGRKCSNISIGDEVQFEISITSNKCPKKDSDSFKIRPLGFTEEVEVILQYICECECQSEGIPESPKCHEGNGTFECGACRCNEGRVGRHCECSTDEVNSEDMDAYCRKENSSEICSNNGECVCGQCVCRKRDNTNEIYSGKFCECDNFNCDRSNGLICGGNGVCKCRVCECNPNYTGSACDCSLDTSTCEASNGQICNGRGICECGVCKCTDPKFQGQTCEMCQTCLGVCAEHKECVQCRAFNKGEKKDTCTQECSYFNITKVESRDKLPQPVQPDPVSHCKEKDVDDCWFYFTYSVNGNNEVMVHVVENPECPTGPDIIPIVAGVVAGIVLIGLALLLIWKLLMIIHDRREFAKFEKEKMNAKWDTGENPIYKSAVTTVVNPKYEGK
Chain of Integrin beta-1 (Homo sapiens) + Integrin alpha-4 (Homo sapiens) (P13612 whole entry, looked up): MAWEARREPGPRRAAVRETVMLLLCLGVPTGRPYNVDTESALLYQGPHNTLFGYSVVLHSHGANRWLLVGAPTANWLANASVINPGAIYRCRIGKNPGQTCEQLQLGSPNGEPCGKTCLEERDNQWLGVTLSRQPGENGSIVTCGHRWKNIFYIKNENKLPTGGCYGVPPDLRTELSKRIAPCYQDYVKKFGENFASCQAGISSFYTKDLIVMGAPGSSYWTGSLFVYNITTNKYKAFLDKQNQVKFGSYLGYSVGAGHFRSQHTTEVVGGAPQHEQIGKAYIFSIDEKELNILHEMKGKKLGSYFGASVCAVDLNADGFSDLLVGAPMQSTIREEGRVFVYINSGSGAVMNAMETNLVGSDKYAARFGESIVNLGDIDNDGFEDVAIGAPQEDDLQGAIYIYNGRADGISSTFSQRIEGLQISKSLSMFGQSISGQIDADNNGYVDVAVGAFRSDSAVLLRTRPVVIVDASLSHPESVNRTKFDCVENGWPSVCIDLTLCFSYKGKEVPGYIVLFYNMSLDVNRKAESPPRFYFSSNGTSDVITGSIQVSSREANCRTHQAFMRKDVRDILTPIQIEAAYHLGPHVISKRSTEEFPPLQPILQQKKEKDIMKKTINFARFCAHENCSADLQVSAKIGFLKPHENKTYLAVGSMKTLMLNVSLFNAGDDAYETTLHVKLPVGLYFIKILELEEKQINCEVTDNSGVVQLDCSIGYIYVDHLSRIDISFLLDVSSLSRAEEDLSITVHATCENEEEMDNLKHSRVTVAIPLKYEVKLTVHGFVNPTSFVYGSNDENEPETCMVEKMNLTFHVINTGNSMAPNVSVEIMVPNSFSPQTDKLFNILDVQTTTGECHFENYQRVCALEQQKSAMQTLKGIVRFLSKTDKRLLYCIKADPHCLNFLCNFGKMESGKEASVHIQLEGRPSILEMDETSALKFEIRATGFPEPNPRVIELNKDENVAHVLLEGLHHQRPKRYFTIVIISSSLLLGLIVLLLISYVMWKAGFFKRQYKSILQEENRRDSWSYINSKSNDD

[8] = superoxide lowering in aged yeast cells, pilot screen, validation compound set (AID 2706;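 active = superoxide response below 65% of plate, a cut near 3 SD across the whole screen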;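 note: yeast exposed to compound for one week at 30 degrees C before staining; 100% = mean of all compound wells on the same plate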); settings: S. cerevisiae aging, superoxide DHE fluorescence; at 10 µM; stronger effect = lower value
[9] = target: Beta-adrenergic receptor kinase 1 (Homo sapiens) (UniProt P25098); assay: GRK2 binders displacing RNA aptamer, biochemical, validation, human GRK2, bead flow cytometry (AID 488806); settings: bead-bound GRK2, FAM-aptamer displacement, at 10 µM, stronger effect = higher value
Chain of Beta-adrenergic receptor kinase 1 (Homo sapiens) (P25098 whole entry, looked up): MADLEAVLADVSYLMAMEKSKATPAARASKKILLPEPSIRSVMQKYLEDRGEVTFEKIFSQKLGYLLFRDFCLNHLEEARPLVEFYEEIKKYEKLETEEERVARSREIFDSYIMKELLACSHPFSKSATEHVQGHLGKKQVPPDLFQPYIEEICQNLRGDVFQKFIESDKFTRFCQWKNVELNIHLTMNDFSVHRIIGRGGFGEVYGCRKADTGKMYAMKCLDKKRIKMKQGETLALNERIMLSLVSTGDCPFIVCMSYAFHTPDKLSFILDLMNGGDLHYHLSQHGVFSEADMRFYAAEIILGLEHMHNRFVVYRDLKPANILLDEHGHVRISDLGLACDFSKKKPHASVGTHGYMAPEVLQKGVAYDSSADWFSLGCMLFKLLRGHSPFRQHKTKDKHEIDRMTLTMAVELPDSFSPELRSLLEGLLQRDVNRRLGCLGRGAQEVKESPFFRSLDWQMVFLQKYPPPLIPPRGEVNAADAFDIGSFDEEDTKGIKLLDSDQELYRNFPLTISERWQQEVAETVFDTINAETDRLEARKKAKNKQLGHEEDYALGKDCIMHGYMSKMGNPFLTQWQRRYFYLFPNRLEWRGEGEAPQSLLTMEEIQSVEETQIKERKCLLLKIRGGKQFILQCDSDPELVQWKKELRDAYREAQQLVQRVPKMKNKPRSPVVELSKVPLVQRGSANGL

[10] = target: Beta-2 adrenergic receptor (Homo sapiens) (UniProt P07550); assay: beta2AR agonists driving receptor internalization, pilot screen, cell-based, FAP fluorogen, flow cytometry, validation set (AID 504459;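 active = percent response above 42, roughly 3 SD of non-fluorescent test compounds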;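 note: agonist-driven loss of surface beta2AR via internalization measured by FAP dye flow cytometry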); settings: Am2.2-beta2AR cells, FAP surface receptor flow cytometry; at 10 µM; stronger effect = higher value
Chain of Beta-2 adrenergic receptor (Homo sapiens) (P07550 whole entry, looked up): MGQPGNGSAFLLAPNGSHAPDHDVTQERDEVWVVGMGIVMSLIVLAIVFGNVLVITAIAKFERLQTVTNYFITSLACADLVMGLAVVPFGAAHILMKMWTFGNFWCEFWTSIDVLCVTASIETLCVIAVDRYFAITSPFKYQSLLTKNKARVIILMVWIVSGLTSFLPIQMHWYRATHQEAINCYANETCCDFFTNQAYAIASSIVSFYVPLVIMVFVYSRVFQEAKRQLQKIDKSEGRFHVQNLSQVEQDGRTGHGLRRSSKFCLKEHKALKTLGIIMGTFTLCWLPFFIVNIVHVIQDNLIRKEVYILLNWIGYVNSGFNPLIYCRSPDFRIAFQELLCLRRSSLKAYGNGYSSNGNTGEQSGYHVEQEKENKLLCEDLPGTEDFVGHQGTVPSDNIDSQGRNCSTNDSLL

[11] = target: AP-2 complex subunit beta (Homo sapiens) (UniProt P63010); assay: inhibitors of arrestin peptide binding to AP2, pilot screen, biochemical, validation set, GST-AP2 beads, flow cytometry (AID 504541;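 active = inhibition above 54%, about 3 SD of non-fluorescent compounds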;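 note: AP2 carries R879A mutation and is captured from E. coli lysate; bead-bound FITC arrestin peptide fluorescence measuring arrestin peptide binding to AP2; 0% = DMSO wells and 100% = excess unlabeled arrestin peptide control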); settings: FITC arrestin peptide, at 10 µM, stronger effect = higher value, AP2 beta2 appendage fragment, R879A mutant
Chain of AP-2 complex subunit beta (Homo sapiens) (P63010 whole entry, looked up, the tested form may be a part, one chain of several): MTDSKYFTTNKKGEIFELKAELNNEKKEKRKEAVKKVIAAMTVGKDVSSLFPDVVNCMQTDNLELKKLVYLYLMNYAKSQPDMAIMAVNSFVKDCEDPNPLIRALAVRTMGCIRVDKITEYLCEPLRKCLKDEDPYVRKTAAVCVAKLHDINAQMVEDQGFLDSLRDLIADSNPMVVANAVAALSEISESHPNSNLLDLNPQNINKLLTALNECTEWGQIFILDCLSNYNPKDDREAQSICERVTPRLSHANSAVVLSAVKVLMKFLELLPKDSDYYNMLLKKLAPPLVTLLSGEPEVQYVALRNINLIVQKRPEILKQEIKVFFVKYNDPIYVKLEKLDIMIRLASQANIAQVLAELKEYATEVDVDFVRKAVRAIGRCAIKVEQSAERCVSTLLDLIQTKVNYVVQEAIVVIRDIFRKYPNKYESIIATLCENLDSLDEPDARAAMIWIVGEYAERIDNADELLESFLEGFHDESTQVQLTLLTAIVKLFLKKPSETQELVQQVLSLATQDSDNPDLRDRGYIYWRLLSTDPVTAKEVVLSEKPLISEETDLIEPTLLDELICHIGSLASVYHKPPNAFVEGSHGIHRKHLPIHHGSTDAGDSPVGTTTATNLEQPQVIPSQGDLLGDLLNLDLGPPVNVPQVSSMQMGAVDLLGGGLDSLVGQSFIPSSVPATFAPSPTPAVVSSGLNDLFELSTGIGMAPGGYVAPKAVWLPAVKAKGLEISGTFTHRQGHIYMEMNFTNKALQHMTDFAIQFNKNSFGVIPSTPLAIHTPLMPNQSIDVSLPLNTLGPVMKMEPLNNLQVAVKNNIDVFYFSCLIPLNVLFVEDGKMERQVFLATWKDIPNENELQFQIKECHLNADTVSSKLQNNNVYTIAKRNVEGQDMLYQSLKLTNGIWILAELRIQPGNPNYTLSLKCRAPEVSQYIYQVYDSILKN

[12] = yeast V-ATPase proton transport modulators, S. cerevisiae, pHLuorin, HTS validation (AID 504600; in the data active = response above about 15%;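 note: plate controls were DMSO for no effect and reference compound for full effect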); settings: S. cerevisiae pHLuorin cytosolic pH, at 10 µM, stronger effect = higher value
[13] = system: anti-desmoglein-3 scFv antibody binding to human DSG3; assay: inhibitors of anti-DSG3 scFv binding to DSG3, pilot screen, biochemical, validation compound set, bead-based, flow cytometry (AID 588368;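 active = binding below the plate cutoff, the plate median minus 3 SD, with a reading above zero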;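 note: signal is the median channel fluorescence of bead-bound GFP antibody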); settings: Protein G beads, DSG3-Fc, scFv-GFP binding, at 10 µM, stronger effect = lower value
[14] = inhibitors of fungal efflux pumps CDR1, CDR2, MDR1, pilot screen, validation compound set, multiplex, phenotypic (AID 588506;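 active = efflux inhibition above 0.42, the validation set average plus 4 SD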;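 note: Nile Red retained in cells so higher fluorescence means more efflux inhibition; 0 = negative control wells and 1 = enniatin B 25 µM full block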); settings: S. cerevisiae pump-expressing triplex, Nile Red efflux flow cytometry; at 10 µM; stronger effect = higher value; the pumps come from Candida albicans
[15] = target: ATP-binding cassette sub-family B member 6 (Homo sapiens) (UniProt Q9NP58); assay: ABCB6 transporter inhibitors, pilot screen, K562-ABCB6 cells, flow cytometry, validation set (AID 588550;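 active = inhibition above the screen-wide mean plus 3 SD, about 51%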;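 note: 0% = DMSO wells and 100% = benzethonium chloride 70 µM positive control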); settings: K562-ABCB6 porphyrin accumulation, 1 h, at 10 µM, stronger effect = higher value
Chain of ATP-binding cassette sub-family B member 6 (Homo sapiens) (Q9NP58 whole entry, looked up): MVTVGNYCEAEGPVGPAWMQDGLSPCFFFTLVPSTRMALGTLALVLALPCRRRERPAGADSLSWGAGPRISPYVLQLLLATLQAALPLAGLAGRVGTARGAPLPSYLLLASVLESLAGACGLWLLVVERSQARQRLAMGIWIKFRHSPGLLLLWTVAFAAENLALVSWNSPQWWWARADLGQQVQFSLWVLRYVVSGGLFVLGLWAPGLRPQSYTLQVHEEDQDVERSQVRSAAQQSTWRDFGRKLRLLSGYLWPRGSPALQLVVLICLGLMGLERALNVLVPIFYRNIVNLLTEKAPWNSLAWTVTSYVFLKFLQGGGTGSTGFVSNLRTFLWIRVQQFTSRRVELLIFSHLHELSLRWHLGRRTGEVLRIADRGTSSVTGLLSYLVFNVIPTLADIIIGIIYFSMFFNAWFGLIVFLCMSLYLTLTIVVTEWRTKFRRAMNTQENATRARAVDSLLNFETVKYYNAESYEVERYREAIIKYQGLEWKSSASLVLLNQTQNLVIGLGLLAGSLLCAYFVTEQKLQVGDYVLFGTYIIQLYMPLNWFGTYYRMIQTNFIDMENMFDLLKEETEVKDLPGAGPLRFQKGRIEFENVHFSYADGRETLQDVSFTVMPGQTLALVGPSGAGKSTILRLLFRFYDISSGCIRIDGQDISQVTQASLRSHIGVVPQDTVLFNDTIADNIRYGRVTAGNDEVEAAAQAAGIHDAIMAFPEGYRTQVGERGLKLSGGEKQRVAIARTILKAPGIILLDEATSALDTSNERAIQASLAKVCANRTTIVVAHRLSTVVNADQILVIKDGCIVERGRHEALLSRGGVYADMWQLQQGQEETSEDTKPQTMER

[16] = promoters of myeloid differentiation in arrested cells, primary screen, cell-based, GFP/MAC1 double positive, flow cytometry, validation set (AID 588685;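 active = differentiation response of at least 50%, scaled between solvent and reference control, from cells with both markers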;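 note: compound exposure lasts four days before antibody staining and flow analysis; 0% = DMSO wells and 100% = 5 µM fulvestrant positive control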); settings: ER-HoxA9 marrow cells, stronger effect = higher value, normalized: vehicle 0, fulvestrant 100

Row | Compound | percent of DMSO control GFP [1] | GFP response vs DMSO [2] | percent response of DMSO control [3] | GFP response vs DMSO [4] | GFP response, % of DMSO [5] | double positive events [6] | vesicle binding response [6] | inhibition [7] | superoxide response (% of plate) [8] | aptamer binding inhibition [9] | response [10] | inhibition [11] | response [12] | binding (% of control) [13] | efflux inhibition (fraction of control) [14] | inhibition [15] | differentiation response [16]
1 | O=C(NCCc1c[nH]c2ccccc12)c1cccnc1 | 101% (inactive) | 101% (inactive) | 98.6% (inactive) | 113% (inactive) | 103% (inactive) | 61.5% | 188% (inactive) | 2.3% (inactive) | 93.7% (inactive) | 3% (inactive) | -0.09% (inactive) | 17.6% (inactive) | -6.3% (inactive) | 90.1% (inactive) | 0.3 (inactive) | 6% (inactive) | 12% (inactive)
2 | Brc1c(NC2=NCCN2)ccc2nccnc12 | 95% (inactive) | 105% (inactive) | 93.9% (inactive) | 119% (inactive) | 103% (inactive) | 56.2% | 191% (inactive) | 6.4% (inactive) | 95.4% (inactive) | 3% (inactive) | -8.4% (inactive) | 10.1% (inactive) | 0.44% (inactive) | 102% (inactive) | -0.24 (inactive) | 1% (inactive) | -12% (inactive)
3 | CNCCCC1c2ccccc2C=Cc2ccccc21 | 96.1% (inactive) | 116% (inactive) | 108% (inactive) | 83.1% (inactive) | 97% (inactive) | 71.4% | 307% (inactive) | 8.4% (inactive) | 103% (inactive) | -3% (inactive) | 23.4% (inactive) | -2.69% (inactive) | 0.79% (inactive) | 101% (inactive) | 0.16 (inactive) | 9% (inactive) | -3.28% (inactive)
4 | CC1(C)CC(C(CC(=O)O)c2ccccc2)CCO1 (stereo not given) | 97.6% (inactive) | 103% (inactive) | 99.6% (inactive) | 109% (inactive) | 102% (inactive) | 58.1% | 155% (inactive) | -1.79% (inactive) | 99.7% (inactive) | 0% (inactive) | -5.23% (inactive) | 48.1% (inactive) | -5.35% (inactive) | 95.7% (inactive) | 0.05 (inactive) | 2% (inactive) | 37.6% (inactive)
5 | COc1cc(CO)ccc1OCc1nnnn1-c1ccc(C)cc1 | 102% (inactive) | 105% (inactive) | 102% (inactive) | 95.9% (inactive) | 101% (inactive) | 58.4% | 163% (inactive) | 2.93% (inactive) | 107% (inactive) | -1% (inactive) | 6.38% (inactive) | -5.08% (inactive) | 10.4% (inactive) | 97.3% (inactive) | 0.64 (active) | -8% (inactive) | -1.65% (inactive)
6 | Cc1ccccc1NC(=O)c1c(C)cc(=O)oc1C | 106% (inactive) | 101% (inactive) | 113% (inactive) | 84.8% (inactive) | 99.2% (inactive) | 67.4% | 771% (inactive) | 5.77% (inactive) | 83.4% (inactive) | 4% (inactive) | -4.18% (inactive) | -11.4% (inactive) | 1.91% (inactive) | 92.7% (inactive) | -0.2 (inactive) | -3% (inactive) | -1.71% (inactive)
7 | CS(=O)c1ccccc1O (stereo not given) | 103% (inactive) | 98.8% (inactive) | 92.8% (inactive) | 93% (inactive) | 99.2% (inactive) | 67.1% | 144% (inactive) | 8.28% (inactive) | 47.1% (active) | 0% (inactive) | 33.6% (inactive) | 38.1% (inactive) | 0.1% (inactive) | 101% (inactive) | -0.15 (inactive) | 11% (inactive) | 3.45% (inactive)
8 | OCCC1CN(Cc2nc(-c3ccccc3)cs2)CCN1Cc1ccc(F)cc1 (stereo not given) | 106% (inactive) | 98.7% (inactive) | 115% (inactive) | 100% (inactive) | 104% (inactive) | 68.6% | 312% (inactive) | -6.45% (inactive) | 103% (inactive) | 0% (inactive) | 2.61% (inactive) | -6.97% (inactive) | -2.6% (inactive) | 100% (inactive) | 0.31 (inactive) | 9% (inactive) | -6.03% (inactive)
9 | CC(NC(=O)OCc1ccccc1)C(=O)N1CC(O)CC1C(=O)O (stereo not given) | 103% (inactive) | 112% (inactive) | 90.1% (inactive) | 105% (inactive) | 103% (inactive) | 62.9% | 182% (inactive) | 6.4% (inactive) | 97.5% (inactive) | 3% (inactive) | 9.77% (inactive) | 31.1% (inactive) | -4.2% (inactive) | 99.5% (inactive) | 0.8 (active) | 4% (inactive) | 29.6% (inactive)
10 | C#C[C@]1(O)CC[C@H]2[C@@H]3CCc4cc(OC)ccc4[C@H]3CC[C@@]21C | 103% (inactive) | 104% (inactive) | 102% (inactive) | 126% (inactive) | 115% (inactive) | 63.7% | 229% (inactive) | 3.14% (inactive) | 115% (inactive) | -1% (inactive) | -13.2% (inactive) | 31.4% (inactive) | 0.87% (inactive) | 108% (inactive) | -0.04 (inactive) | 5% (inactive) | -2.03% (inactive)
